According to PubChem BioAssay (NCI):
Values joined by “and” are separate entries in the source; they are usually repeats but may differ in a detail not shown here. Equal values may be shown once. The panel holds about 83,000 compounds, 20% with a hit somewhere; the sample as a whole holds those more often.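 Interpretation: 100, growth as untreated; towards 0, rising growth inhibition; 0, no net growth; 0 to -100, cell death. Compounds scoring below 10 were considered active.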 Unmarked numbers belong to inactive results. Active and inactive are the calls of the source.

The compounds below were run on HL-60(TB) leukemia (assay: NCI-60 one-dose screen, 48 h (100 = growth as untreated, 0 = no growth, -100 = all killed)). Details: 10 µM unless noted.
`CC[C@]12C=CCN3CC[C@]4(C(=C(C(=O)OC)C1)Nc1cc(OC)c([C@@H]5[C@H]6O[C@H]6[C@@]6(CC)CC(C(=O)OC)=C7Nc8cc(O)ccc8[C@@]78CCN5[C@@H]68)cc14)[C@@H]32` was tested, and the growth was -44.4% (active).
With `CCOC(=O)C1=C(N)N(c2ccccc2)C2=C(C(=O)CC(C)(C)C2)C1c1ccc(Cl)cc1` (configuration not stated) the growth was 6.03% (active).
In the case of `COc1ccc2nc(Cl)c(-c3cc(-c4ccccc4)nc(=O)[nH]3)cc2c1`, the growth is reported as 3.35% (active).
`Cc1cccc(-c2nc(Nc3ccc(C)c(S(N)(=O)=O)c3)c3ccccc3n2)c1` gave a growth of 26%.
For `COc1ccc2[nH]c(O)c(N=Nc3nc(-c4ccc(C#N)cc4)cs3)c2c1`, the growth was 84.4%.
`O=C1Nc2cc(-c3ccc(NS(=O)(=O)c4ccc(F)c(Cl)c4)cc3)ccc2/C1=C/c1ccc[nH]1` showed a growth of 46.9%.
Compound `COc1cc(C2CC(c3ccccc3)=Nc3c(N)nc(N)nc3N2)ccc1Oc1nc(Nc2ccc(F)cc2)nc(N(C)C)n1` (configuration not stated) has a growth of 26.1%.
For `COC(=O)c1cccc(Oc2ccc(NC(=O)Nc3cc(C(F)(F)F)ccc3F)cc2)c1`, the growth was 78%.
`Cc1cc(=O)oc2cc(OCCCCOc3ccc(/C=C/C(=O)Nc4cccc(Cl)c4)cc3)ccc12` showed a growth of 97.3%.
In the case of `COc1cc(C=O)ccc1Oc1nc(Nc2ccc(F)cc2)nc(N(C)C)n1`, the growth is reported as 65.2% and 70.8%.
`CS(=O)(=O)Nc1cc(-c2ccc3ncnc(N4CCc5cc(F)c(Cl)cc54)c3c2)cnc1Cl` gave a growth of 14.3%.
With `C=CC(=O)Nc1ccc(C(=O)/C=C/c2ccc(N(C)CCF)cc2)c(O)c1` the growth was -32.2% (active).
`CCC(=O)c1c2c(c3ccc4c5ccccc5ccc4n13)C(=O)c1ccccc1C2=O` showed a growth of 90.1%.
For `Fc1ccc(/C=C/c2nc3ccccc3n3c(-c4ccc(Cl)cc4)nnc23)cc1`, the growth was 3.61% (active).
For `COc1ccc(-c2cc(-c3cc(C(=O)c4ccccc4)n4ccc(C)cc34)nc(N)c2C#N)cc1`, the growth was 99.7%.
In the case of `COc1cc(C2C(C(=O)OCc3ccccc3)=C(C)Nc3nc4ccccc4n32)cc(OC)c1OC` (configuration not stated), the growth is reported as 16.1%.
For `CCOC(=O)/C=C/c1cccc2c1C(=O)NC(C)(c1cc3cc(Cl)ccc3oc1=O)N2` (configuration not stated), the growth was 2.37% (active).
Work on `CCOP(=O)(OCCCl)c1nc(-c2ccc(C)cc2)oc1NCc1ccccc1` (configuration not stated) yielded a growth of 71.9%.
`Cn1cc(-c2cc3nc(-c4cn(C)c5ncc(Br)cc45)cc(N)n3n2)c2cc(Cl)ccc21` was tested, and the growth was -62.4% (active).
With `COc1c(F)ccc(C(=O)Nc2ccc3nc(NC(=O)C4CCCN(S(=O)(=O)c5ccc(C(C)(C)C)cc5)C4)sc3c2)c1F` (configuration not stated) the growth was 66.9%.
Compound `N#C/C(=C/c1ccc([N+](=O)[O-])cc1)c1nnc(NC(=O)c2ccc(-n3c(=O)[nH]c4ccccc4c3=O)cc2)s1` has a growth of 99.3%.
For `C=C1CCC2C3(C)COC(c4ccccc4)OC3CCC2(C)C1CC(NCc1ccccc1)C1=CCOC1=O` (configuration not stated), the growth was 43.6%.
`COc1cc(NC(=O)CSc2nnc(-c3ccc4nc(-c5ccc(Cl)cc5)[nH]c4c3)o2)cc(OC)c1OC` gave a growth of 56.6%.
`N#Cc1ccc(-c2nn(-c3ccc(C(=O)O)cc3)cc2CNc2cc(Cl)cc(Cl)c2)cc1` was tested, and the growth was 29.5%.
In the case of `COc1ccc(CCN2C(=O)/C(=C/c3csc(C#N)n3)SC2=S)cc1`, the growth is reported as -23.8% (active).
In the case of `COc1ccc(C2OC[C@@]3(C)C4CC[C@]5(C)C(CC=C6C7CC(C)(C)CC[C@]7(C(=O)O)CC[C@]65C)[C@@]4(C)C[C@@H](O)[C@@H]3O2)cc1` (some centres not stated), the growth is reported as 46.9%.
Work on `O=C(c1ccc(F)cc1)C(c1c[nH]c2ccccc12)c1c[nH]c2ccccc12` yielded a growth of 41.8%.
